Mtb hypoxia rep – inhibitors of hypoxia-regulated fluorescent reporter in Mycobacterium tuberculosis. M. tuberculosis hypoxia-regulated fluorescent reporter, fluorescence. AID 1159583. fluorescence inhibition, % (no concentration beside the values). 300,000 compounds, 0.1% hits; in the data active = fluorescence inhibition mostly above about 23%, no sharp cut-off; inactive = mostly below about 17%
PfHsp40 yeast – rescue of PfHsp40-mediated yeast toxicity | S. cerevisiae expressing PfHsp40, growth rescue, ATP luminescence | growth rescue, % at 12.5 µM | 340,000 compounds, 0.68% hits | AID 504582; in the data active = growth rescue above about 28%, passing the limit was not always enough;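 note: yeast W303a lacking pdr1 and pdr3 grown in galactose medium; growth measured after three days at 30 °C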
Mtb bLac sens – beta-lactam sensitization of Mtb H37Rv. M. tuberculosis H37Rv growth with meropenem, percent inhibition. 330,000 compounds, 0.27% hits. inhibition, % at 25 µM; call rule not given here;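 note: growth measured after seven days incubation then overnight dye step; 0% = bacteria only wells and 100% = bacteria with antibiotic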
CCHFV vOTU inh – CCHFV vOTU protease inhibition | Pep-AMC fluorescence | inhibition, % at 11.5 µM | 370,000 compounds, 0.55% hits | AID 651958; in the data active = inhibition above about 30%; note: 0% = vehicle wells with enzyme and 100% = no enzyme wells
RecA intein inh – inhibitors of M. tuberculosis RecA intein splicing. P9WHJ3. cell-free RecA intein splicing, fluorescence. inhibition, % (test concentration not listed). 290,000 compounds, 0.75% hits; in the data active = inhibition above about 30%;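 note: 0% = vehicle wells and 100% = reference inhibitor control wells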
Target sequence (P9WHJ3 whole entry, looked up): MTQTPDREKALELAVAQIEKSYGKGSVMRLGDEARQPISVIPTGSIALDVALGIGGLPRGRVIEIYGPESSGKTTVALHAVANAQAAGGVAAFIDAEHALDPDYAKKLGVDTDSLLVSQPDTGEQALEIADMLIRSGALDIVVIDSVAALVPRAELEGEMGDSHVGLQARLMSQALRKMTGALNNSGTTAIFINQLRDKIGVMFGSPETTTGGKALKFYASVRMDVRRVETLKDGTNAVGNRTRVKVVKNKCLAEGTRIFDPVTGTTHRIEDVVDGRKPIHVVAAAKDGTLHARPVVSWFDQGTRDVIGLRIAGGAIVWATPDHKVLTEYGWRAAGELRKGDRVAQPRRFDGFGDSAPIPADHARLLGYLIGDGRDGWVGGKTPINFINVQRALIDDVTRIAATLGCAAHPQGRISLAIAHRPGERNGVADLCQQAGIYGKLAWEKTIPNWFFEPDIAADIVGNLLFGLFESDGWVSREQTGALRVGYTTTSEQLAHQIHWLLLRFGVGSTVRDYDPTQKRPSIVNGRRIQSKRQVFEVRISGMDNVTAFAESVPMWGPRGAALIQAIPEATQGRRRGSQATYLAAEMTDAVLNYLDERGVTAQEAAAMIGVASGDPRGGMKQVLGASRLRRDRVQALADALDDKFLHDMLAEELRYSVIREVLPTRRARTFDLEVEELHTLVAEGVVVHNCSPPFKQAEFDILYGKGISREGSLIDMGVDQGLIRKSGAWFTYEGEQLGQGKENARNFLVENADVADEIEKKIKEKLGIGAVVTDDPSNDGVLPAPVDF
Numbers without * were called inactive; ? = inconclusive; . = not tested or not shown. Most compounds without a hit are left out; they make up all but 1.7% or so of the library.

SMILES	Mtb hypoxia rep	PfHsp40 yeast	Mtb bLac sens	CCHFV vOTU inh	RecA intein inh
Cc1ccc(S(=O)(=O)N(Cc2cccc(C(F)(F)F)c2)C(=O)N2CCN(C)CC2)cc1	6	52*	-3	-6	-2
CCN(CCO)C1CC(=O)N(c2ccccc2C)C1=O (stereo unspecified)	4	75*	-6	.	3
CCn1c(C)nc2cc(C(=O)NN=Cc3ccccc3C)ccc21	7	.	.	.	.
NCC1OC(C23CC4CC(CC(C4)C2)C3)Cc2c1ccc(O)c2O (stereo unspecified)	4	.	.	.	.
Fc1cccc(CCN2CCNCC2Cc2cccc3ccccc23)c1 (stereo unspecified)	19	.	.	.	.
Oc1ccc2c3c1O[C@H]1c4[nH]c5ccccc5c4C[C@@]4(O)[C@@H](C2)N(CC2CC2)CC[C@]314	.	-1	4	9	.
O=C(O)c1cc(-c2ccc(C=NN3C(=O)C4C5C=CC(C6CC56)C4C3=O)o2)ccc1Cl (stereo unspecified)	2	.	.	.	.
O=C(NCc1ccccc1)c1ccc(C(=O)NCc2ccccc2)cc1	.	0	.	9	.
O=C(Nc1ccc2nn(-c3ccccc3)nc2c1)c1cccnc1	.	115*	-1	8	4
N=C(N)c1ccc(/C=C/c2ccc(C(=N)N)cc2O)cc1	21	137*	35	-12	-12
O=[N+]([O-])CC(=Nc1ccc(Cl)cc1)N/N=C\c1oc(O)c2ccccc12	.	-3	24	33*	8
Cc1ccc(S(=O)(=O)Nc2ccc3c(c2)CC(=O)N(C(C)CO)CC(C)C(CN(C)Cc2ccc4c(c2)OCO4)O3)cc1 (stereo unspecified)	5	.	.	.	.
NCCCCC1NC(=O)c2cc([N+](=O)[O-])cc(F)c2NCCCCC(C(N)=O)NC(=O)C(CCC(N)=O)NC1=O (stereo unspecified)	3	.	.	.	.
COc1cc(OC)c(C#N)c(S(=O)(=O)Cc2ccccc2)c1	-5	64*	-5	2	2
CCCCC(=O)NC(c1ccccc1OC)c1ccc2cccnc2c1O (stereo unspecified)	9	-2	-5	13	-2
CC(C)CC(NC(=O)c1nc[nH]c1C(=O)NCC(=O)OCc1ccccc1)C(=O)OC(C)(C)C (stereo unspecified)	-2	.	.	.	.
Oc1c(Cl)cc(Cl)cc1CN1CCN(Cc2ccccc2)CC1	-1	0	10	17	6
Cc1cccc(CN2CCN(C(=O)CCl)CC2)c1	25	0	98	-9	33*
O=C1C=C(c2ccc3c(c2)OCO3)CC(c2ccc3c(c2)OCO3)C1 (stereo unspecified)	6	.	.	.	.
O=C(Nc1ccc2nn(-c3ccc(F)cc3)nc2c1)c1cccnc1	4	0	6	-5	.
Cc1cccc(OP(=O)(NCc2ccccc2)Oc2cccc(C)c2)c1	13	118*	14	25	4
O=C(/C=C/c1ccc([N+](=O)[O-])s1)N1CCCC1	15	1	98	14	-9
CC1CCCCN1C(=O)c1cccc(NC2=C(Cl)C(=O)N(Cc3ccccc3)C2=O)c1 (stereo unspecified)	6	31*	5	.	.
Nc1ccc(C2(c3ccc(N)cc3)c3ccccc3-c3ccccc32)cc1	50*	0	-6	2	.
CCOC(=O)C(NCc1ccc2c(c1)OCO2)(NC(=O)c1ccccc1)C(F)(F)F (stereo unspecified)	.	45*	0	11	-1
SMILES	Mtb hypoxia rep	PfHsp40 yeast	Mtb bLac sens	CCHFV vOTU inh	RecA intein inh
COc1ccc([N+](=O)[O-])cc1NC(=O)C(C)OC(=O)c1ccccc1C(=O)c1ccc(Cl)cc1 (stereo unspecified)	-3	72*	-2	7	6
S=C(NN=C(c1ccccc1)c1ccccn1)N(Cc1ccccn1)Cc1ccccn1	.	135*	.	22	.
O=C(CSc1ncnc2c1nnn2Cc1ccccc1F)NCC1CCCO1 (stereo unspecified)	16	0	-5	-11	50*
Cc1ccc(O)c(NC(=O)C2CC(c3c(F)cccc3Cl)=NO2)c1 (stereo unspecified)	15	36*	24	2	-1
O=C(Nc1cccc(Cl)c1)NC1CC2CCC1C2 (stereo unspecified)	32*	-1	100	9	3
CC1CN(C(C)CO)C(=O)c2cc(NS(=O)(=O)c3ccccc3)ccc2OC1CN(C)C(=O)Nc1ccc(C(F)(F)F)cc1 (stereo unspecified)	7	.	.	.	.
C/C(=N\NC(=O)c1ccc([N+](=O)[O-])cc1)c1cc2ccccc2oc1=O	.	0	7	7	87*
O=C(Nc1cccc(Cl)c1)N1CCc2ccccc2C1	3	44*	-4	-8	3
O=C(CSc1ccc(-c2ccco2)nn1)N1CCCC1	7	0	-3	-9	0
Cc1ccc(C2CC=C(C(=O)O)C(c3ccccc3)N2S(=O)(=O)c2ccc(C)cc2)cc1 (stereo unspecified)	9	.	.	.	.
O=C(NCCSc1ccccc1)c1ccc(Br)cc1	21	16	38	2	1
CC(NC(=S)Nc1ccc(OC(F)F)c(Cl)c1)C(C)(C)C (stereo unspecified)	28*	0	94	6	3
S=c1[nH]nc(-c2cc(-c3ccccc3)n[nH]2)n1/N=C/c1ccccc1	.	2	8	-2	-8
CCOC(=O)c1c(C)oc2c1cc(O)c1ccccc12	9	-1	8	12	6
COc1ccc(N(C(=O)c2cccnc2)S(=O)(=O)c2ccc(Cl)cc2)cc1	.	1	?	-3	2
COc1ccc(-n2c(C)cc(C(=O)CCl)c2C)cc1	.	0	98	13	34*
CCOC(=O)c1c(/N=C/c2c(O)n(-c3ccc(F)cc3)c(=S)[nH]c2=O)sc2c1CCCC2	1	41*	0	5	.
Cc1nc(SC(C)C(=O)Nc2cccc(C(F)(F)F)c2)c2c(C)c(C(=O)O)sc2n1 (stereo unspecified)	-6	49*	-8	22	6
CC1CN(C(C)CO)C(=O)Cc2cc(NS(=O)(=O)c3cccs3)ccc2OC1CN(C)S(=O)(=O)c1cn(C)cn1 (stereo unspecified)	11	.	.	.	.
O=C(Nc1ccccc1C(=O)O)c1cccc(NC(=O)c2ccco2)c1	13	0	-2	15	-4
COc1cccc(/C=N/NC(=O)c2cc(-c3cccn3C)n[nH]2)c1O	.	160*	-3	7	12
COc1ccc(C(=O)NC(=S)NNC(=O)c2ccc(O)cc2)cc1[N+](=O)[O-]	-5	52*	3	16	-1
Cc1ccc(CN(C)C(=O)c2cccc(S(=O)(=O)N3CCN(Cc4ccccc4)CC3)c2)o1	9	0	1	10	2
CC(=NNS(=O)(=O)c1ccccc1)c1cc(Cl)cc(Cl)c1O	17	.	.	.	.
CCCCOCCCNC(=O)C[C@H]1C[C@@]2(C(=O)OC)C(=C[C@H](C3CCCC3)O[C@@H]2C)N(Cc2ccc(Cl)cc2Cl)C1=O	.	.	.	23	.
